# According to the supplement of paper PMC12632987:
# In all, about 1,800 sequences were measured (“median log2 fold change of GCK-ALFA target abundance (FLAG IP / Myc IP barcode read proportion)”: median about 0.14, lowest 2% from about -0.84 on). Only a selection was taken, and the lowest values are over-represented in it overall.
# T1: TRAF2, Q12933
# T1 chain: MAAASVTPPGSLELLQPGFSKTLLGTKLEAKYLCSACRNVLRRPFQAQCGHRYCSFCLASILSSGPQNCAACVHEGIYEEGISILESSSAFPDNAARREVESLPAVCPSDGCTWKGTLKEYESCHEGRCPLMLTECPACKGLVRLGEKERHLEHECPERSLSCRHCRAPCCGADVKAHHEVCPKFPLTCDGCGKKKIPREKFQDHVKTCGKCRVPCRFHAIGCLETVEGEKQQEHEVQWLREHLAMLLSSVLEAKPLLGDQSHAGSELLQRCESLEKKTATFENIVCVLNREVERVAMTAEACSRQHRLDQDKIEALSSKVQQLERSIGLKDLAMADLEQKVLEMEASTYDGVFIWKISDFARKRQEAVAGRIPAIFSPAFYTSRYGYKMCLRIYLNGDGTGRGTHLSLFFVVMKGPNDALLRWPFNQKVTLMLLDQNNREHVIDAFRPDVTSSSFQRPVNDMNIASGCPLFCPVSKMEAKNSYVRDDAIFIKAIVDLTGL
# B1: traf2_out_11_169_882 (protein)
# chain: EEKEKNRKFNDFALELNDKAKKELLAFAEELAKKLGLDVAEVKAIFEANKNSSLSALAAALIEYFRSKGHEDAAAAVLAKYEELQEKINKEGTKKLKELE
# B2: traf2_out_17_178_1712 (protein)
# chain: SKEEARKEISAATDEMIDLAEAAATRLLEIARKEGSLSPEELAELERARRLGSARTTLALMERAIPKSKSAEEVQAILDEFRKRYAELSKKIAEALEKYE
# B3: traf2_out_20_38_2005 (protein)
# chain: SEEEEEERRLKIIIEAANEELDRWEKEIEELKAEGKTVEEIAERAKEEVRRLLTAAGLEEEAEELIAEIDLVLDSPDALDAIARILARAKALVVQKELNK
# B4: traf2_out_20_3_2071 (protein)
# chain: KELEEEAERELERALELLKRAAELADEETAKRLEELIKRLKASRELSVDDRLVVVSEVRREVLELAEEAKAAGKEELAKELEEAAEALNRAAQLLYDILQ
# B5: traf2_out_13_95_1038 (protein)
# chain: SKELAEKIMEIADEMEERSLALLEAAKEELADDPEAVAVLTEAKRLAETKGISEALHLLREASAANPEHAARFDALIEELEAIRREAGRKVAKLIKEEEE
# B6: traf2_out_15_48_1367 (protein)
# chain: DAAAYRAAMNAAADRIIATKDEVKKEVKELAKVASPEVKKKLNEVAKLIEAGAGSQEIIAALKEAAKVASPELKAKLEELAERLRAARREASAIAAAMAK
# B7: traf2_out_13_95_1077 (protein)
# chain: SKETNEKIMEIADEMLDKVNEVLEELAEKVKDDPEMKAKVEEALHLATHRGINEAIHLLKKLAEENEEYKELLEEAIKKLEEIKEKAGKEVAKLLKEEEE
# B8: traf2_out_13_95_1157 (protein)
# chain: SAELAKKIMEIADEMLDRSLAVLDALLAKAKAAGKLEAEVAEARHLAETRSINEAIAKLRELAKAHPEFKAELDAAIAELEALRREAGRKVAELIKEEEE
# B9: traf2_out_17_162_1532 (protein)
# chain: SELEERLRELEEELRELEKRLEELEKELENLENMSKEELSDLLVEASEARRRALELAEELRELRSEIGEERAEELIRRAEEIAERLQRIANKIYEELEKK
# B10: traf2_out_17_162_1490 (protein)
# chain: EELEERLRELERRLEELERRLKELEEKLKNIDKLSKEELTDLLVEASEAKREARRLAEELRELRERTGREELEELIRRAEEIAERLQRIANIIYKELEKK
# B11: traf2_out_17_162_1548 (protein)
# chain: GELEERLKELEEELEELERRAEELESLLPELPKLSKEELTDLLVEASEARRRARRLAEEIEKLKEEIGEERAEELRERAEEIAERLQRIANAIYKELEKK
# B12: traf2_out_18_3_1898 (protein)
# chain: SEEKLKEISEKIDEIIDEVTAKAREVLDWLEKNKPEVKERIAALRADLEAGAGPFGILRELARLAKEAGEEEKAKEIEEFLKEKSKELQELVDEYLELRA
# B13: traf2_out_13_95_1133 (protein)
# chain: SAETAKKIMEIADKMLDEVEKILEELLKIFEKKGIGVEEIKEALYLARHQSINEAIAKLEELSKKYPEFKEELDKAIEEIKALREKAGKEVAEILKKEKE
# B14: traf2_out_1_27_1000 (protein)
# chain: STEEERELLRRANREIGRASPEEQVEIIKRTLREALERGIDSPEHIAVVLILMLGDEETRERAIEAAREVLREAGISEEAIERMERRVRSGWERLDRLLA
# B15: traf2_out_11_169_815 (protein)
# chain: EEAEKNRKINDFALELNDEAKKKLLEHAKKLAKEAGLDVEEVEKIFEENKNKSLSAVAAALIKYFRSKGKEEEAEAVLKKYEELKEEINKKVTEKIKELE
# B16: traf2_out_13_95_1055 (protein)
# chain: SAETAAKINEIADEALERALALLRAAQEEVADDPAASAVLAEALRLAETRGISEAIHLLREAQAADPAHAERFAALIEELEAIRREAGRRVAEVLKEEKE
# B17: traf2_out_18_64_1955 (protein)
# chain: SELDEEIDRLVDEMDERRRLRLALARALQARAAADPAWQPLLDYFHAHVNDIGAAGARRMLALLAAGAPPAELRAVMEEDLGEGRELQRRLAELLEKREK
# B18: traf2_out_18_117_1787 (protein)
# chain: MEREEIIERLKEIAEETGRAASELGKLVLEKWEELTPEEKSEAFDVLADLSEVRREAQLLIIEIEEKNLPIEEAKKRLEELEKRAEEALKRAEEKIKRIK
# B19: traf2_out_17_178_1705 (protein)
# chain: SKEEARKKISEATDKMIDLAQEAAERLLEIAEREGSLSPEELAELRRARRLGSARTTLALMRRAIPRSRSAEEVRRLVEEFEKEYRELSKIIAEELKKYE
# B20: traf2_out_13_95_1155 (protein)
# chain: SKELAEKIMEIADRMLDEALAVLDELLAAAKAAGKLEEEVARARHLAEHHSINEAIALLRELAKAHPEFKEELDAAIARLEALRREAGREVAELIKKEKE
# B21: traf2_out_13_95_1102 (protein)
# chain: SRELAEEIMKIADEMIDKANEILEELLKIAKEKGVAEEEVKEALYLAEHRSIREAIHKLKELAKEYPELKEEFEEAIEKLEKLIEEAGKKVAELIKEEKE
# B22: traf2_out_6_166_2459 (protein)
# chain: ESETLKEIREIIKELSKYSTEIIVKAFDEVAKKVDEESARILRQLKSAVEQAEKLGLDVETALTATVLGLITLGVPEETLLKLLKEVLKEAKKIAEEKEK
# B23: traf2_out_13_95_1054 (protein)
# chain: SAETAEKINEIADEALEEALALLEEARAEVADDPEASAVLDEALRLAETKGISEAIHLLEEARAADPAHAERFAALIERLRAIRREAGRKVAEVLKEAEE
# B24: traf2_out_14_166_1277 (protein)
# chain: MTPEEIERIRKIVDELEPLTDAAVARARAILDKVRDKLSPEDLARVEALLALAARNIGSSAINALREIAKIYKKAGLDEAAAAMQALADELEEKLKKLNK
# B25: traf2_out_6_156_2405 (protein)
# chain: MLEEIEEETLKEIEELIKELAAASEEKKIAYISKIAGTFYRGLQRARAAGASVEELEAFGKRVLEKTKELLDEEGLPQDVKDLILSSLNAVFDVALAEAR
# Molecular target: T1, TRAF2, Q12933
# Experiment: median log2 fold change of GCK-ALFA target abundance (FLAG IP / Myc IP barcode read proportion) (log2 ratio); each designed protein is fused to an ALFA-tag nanobody in HEK293 cells to bring the named protein to FLAG-tagged glucokinase (GCK); Myc marks an untargeted standard; higher = target protein stabilised (more abundant)
# Conditions: target protein: 3xFLAG-MCP-GCK-ALFA reporter; HEK293 landing pad (RPLP)
# How it was run: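 The readout is target abundance, the per-binder median log2 ratio of FLAG to Myc barcode read proportions. It came from HEK293 landing-pad cells carrying a recombined ALFA-nanobody-fused binder library, induced with 2 μg mL^−1 doxycycline and transfected with a plasmid for a FLAG-tagged target and a Myc-tagged standard. After 48 h, lysates were immunoprecipitated with anti-FLAG and anti-Myc, and circular RNA barcodes were reverse transcribed, amplified and sequenced. Each barcode needed a proportion of at least 10^−7 in both replicates and each binder at least 3 barcodes per replicate, a pseudocount of 10^−6 was added, and the replicates were pooled.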
row,Binder,median log2 fold change
1,B1,0.444
2,B2,0.217
3,B3,-1.09
4,B4,0.112
5,B5,-0.177
6,B6,-0.184
7,B7,-0.0213
8,B8,-0.558
9,B9,0.0409
10,B10,-1.17
11,B11,0.22
12,B12,-0.192
13,B13,-0.0113
14,B14,0.155
15,B15,0.235
16,B16,0.257
17,B17,0.163
18,B18,0.101
19,B19,-0.521
20,B20,-0.372
21,B21,-0.486
22,B22,0.077
23,B23,0.213
24,B24,0.354
25,B25,0.151
